Test results: PubChem BioAssay (NCATS)
Where “and” joins values, the source holds several entries; their conditions need not be identical. Identical values can stand only once. Calls of active or inactive are those of the source. A call without a number means that no potency is given here. Unless noted, calls follow the shape of the dose curve; as a rule, active = well fitted curve in the direction sought with a large enough effect; inconclusive = small, poorly fitted or top-dose-only effect, or another doubt; inactive = no such curve, though single readings can be large; an effect the other way counts as inactive or inconclusive.

How the values were obtained:
[1] = target: Phosphoglycerate kinase, glycosomal (Trypanosoma brucei brucei) (UniProt P07378); experiment: qHTS Validation Assay to Find Inhibitors of Phosphoglycerate Kinase (AID 504547)
Method in brief: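 Inhibition of the enzyme is judged by a Kinase-Glo Plus luminescent signal following a one-hour incubation at room temperature. Because 1,3-BPG is unstable, it is made in situ by GAPDH at 100nM final; no-PGK wells define the baseline.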

[2] = target: phosphoglycerate mutase (Leishmania major) (UniProt Q4Q090); experiment: qHTS Validation Assay to Find Inhibitors of Phosphoglycerate Mutase (AID 504548); also: series mostly up to about 58 µM
Method in brief: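 Luminescent end-point read-out via Kinase-GloPlus after a 10-minute development. Reaction: 1.25nM Leishmania major PGAM with substrate and compound, 45 minutes at room temperature in TEA buffer (pH 7.6) with MgCl2 and Tween-20.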

[3] = target: Ubiquitin carboxyl-terminal hydrolase 1 (Homo sapiens) (UniProt O94782); experiment: Inhibitors of USP1/UAF1: Pilot qHTS (AID 504865);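 also: rhodamine fluorescence freed from ubiquitin-rhodamine substrate followed over time; top concentration of the series differs between compounds; nearly all actives have a fitted effect of over 35% in size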
Method in brief: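 Deubiquitinase activity followed as kinetic rhodamine fluorescence release from 150 nM Ub-Rho. 1 nM USP1/UAF1 with compound, after 15 min room-temperature preincubation, in HEPES pH 7.8 buffer containing TCEP, EDTA, BSA and Tween-20.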

[4] = qHTS for Inhibitors of ATXN expression: Validation (AID 588378); also: nearly all actives have a fitted effect of over 75% in size; also: potency is read from the fitted curve at half-maximal effect
Method in brief: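 Luciferase luminescence (Bright-Glo) from an ATXN2-FFLuc HEK293 line after 24 h compound exposure at 37 °C, preceded by a CellTiter-Fluor fluorescence viability read. Serial dilutions of a reference ATXN2 inhibitor and a luciferase inhibitor served as controls.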

[5] = target: Estrogen receptor (Homo sapiens) (UniProt P03372); experiment: qHTS assay for small molecule agonists of estrogen receptor alpha signaling (AID 588514; calls by dose curve; also: nearly all actives have a fitted effect of over 70% in size)
Method in brief: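 Cells were plated at 5000/well, incubated 4 hrs at 37 C, dosed with compound titration series, incubated 18 hrs at 37 C, loaded with CCF4 dye for 2 hrs at RT, then fluorescence was read.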

[6] = target: Androgen receptor (Homo sapiens) (UniProt P10275); experiment: qHTS assay for small molecule agonists of androgen receptor signaling (AID 588515; active = well fitted curve in the direction sought with a large enough effect in the signal ratio, with a control signal flat; inconclusive = small, poorly fitted or top-dose-only effect, or effect the other way, or a change in a side signal; inactive = no such curve, though single readings can be large or run the other way; the % refers to the signal ratio); settings: AR-UAS-bla HEK293, beta-lactamase ratio, agonist 16 h; hits give high values
Method in brief: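 EC50 and efficacy came from Hill fits of titrations (up to 92 uM) normalized to 30 nM R1881 as 100% and DMSO as 0%. Compound exposure was 16 h at 37 C on AR-UAS-bla HEK293 cells, with a 405/460/530 nm CCF4 fluorescence read.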

[7] = target: Androgen receptor (Homo sapiens) (UniProt P10275); experiment: qHTS assay for small molecule antagonists of androgen receptor signaling (AID 588516; active = well fitted curve in the direction sought with a large enough effect in the signal ratio, with a control signal flat, not every such curve was filed as active; inconclusive = small, poorly fitted or top-dose-only effect, or effect the other way, or a change in a side signal; inactive = no such curve, though single readings can be large or run the other way; the % refers to the signal ratio)
Method in brief: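 Antagonist mode: inhibition of R1881-stimulated (10 nM final) bla reporter in GeneBLAzer AR HEK 293 cells, 16 h at 37C, compounds titrated. IC50 and efficacy from Hill-equation fits of 405/460–530 nm FRET ratios.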

[8] = qHTS for Inhibitors of ATXN expression: Validation of Cytotoxic Assay (AID 588349); also: potency is read from the fitted curve at half-maximal effect
Method in brief: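 Read-out: ATP-based luminescence (CellTiter Glo) reflecting viability of HEK293 cells after 72 hr incubation at 37 degrees C with a concentration series of each compound.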

[9] = target: Estrogen receptor (Homo sapiens) (UniProt P03372); experiment: qHTS assay for small molecule antagonists of estrogen receptor alpha signaling (AID 588513; active = well fitted curve in the direction sought with a large enough effect in the signal ratio, with a control signal flat, not every such curve was filed as active; inconclusive = small, poorly fitted or top-dose-only effect, or effect the other way, or a change in a side signal; inactive = no such curve, though single readings can be large or run the other way; the % refers to the signal ratio; also: potency is read from the fitted curve at half-maximal effect)
Method in brief: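 Antagonist mode: inhibition of 0.5 nM 17-beta-estradiol-driven beta-lactamase reporter in HEK 293 ER-alpha-UAS-bla cells, 18 h at 37C, CCF4 readout after 2 h at RT. Normalised to estradiol and DMSO; titration fitted to Hill.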

[10] = target: DNA dC->dU-editing enzyme APOBEC-3G (Homo sapiens) (UniProt Q9HC16); experiment: qHTS for inhibitors of Vif-A3G interactions: Validation (AID 588379)
Method in brief: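 HeLa cells stably expressing Vif and A3G-eYFP, 700 cells/well, incubated overnight at 37 deg C, then exposed to compound overnight at 37 deg C. Inhibition of Vif-mediated degradation read as increased yellow fluorescence (Ex 488/Em 500-530) by laser-scanning cytometry.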

Estrogen receptor (Homo sapiens), sequence (P03372 whole entry, looked up): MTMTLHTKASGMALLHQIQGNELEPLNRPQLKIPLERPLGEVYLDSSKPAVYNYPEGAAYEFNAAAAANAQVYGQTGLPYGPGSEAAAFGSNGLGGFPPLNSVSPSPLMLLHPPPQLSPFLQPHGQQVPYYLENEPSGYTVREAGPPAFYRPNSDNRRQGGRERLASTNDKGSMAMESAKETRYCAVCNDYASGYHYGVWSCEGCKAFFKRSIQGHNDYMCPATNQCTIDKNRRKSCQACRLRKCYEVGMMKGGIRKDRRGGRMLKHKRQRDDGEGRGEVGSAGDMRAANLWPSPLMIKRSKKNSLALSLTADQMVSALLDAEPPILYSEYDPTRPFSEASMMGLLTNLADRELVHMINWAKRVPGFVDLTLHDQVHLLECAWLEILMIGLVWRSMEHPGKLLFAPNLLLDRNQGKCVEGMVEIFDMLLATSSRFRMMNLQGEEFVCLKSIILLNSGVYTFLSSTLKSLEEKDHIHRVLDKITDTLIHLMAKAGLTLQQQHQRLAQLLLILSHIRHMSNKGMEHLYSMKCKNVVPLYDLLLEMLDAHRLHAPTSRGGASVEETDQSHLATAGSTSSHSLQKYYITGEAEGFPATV
DNA dC->dU-editing enzyme APOBEC-3G (Homo sapiens), sequence (Q9HC16 whole entry, looked up): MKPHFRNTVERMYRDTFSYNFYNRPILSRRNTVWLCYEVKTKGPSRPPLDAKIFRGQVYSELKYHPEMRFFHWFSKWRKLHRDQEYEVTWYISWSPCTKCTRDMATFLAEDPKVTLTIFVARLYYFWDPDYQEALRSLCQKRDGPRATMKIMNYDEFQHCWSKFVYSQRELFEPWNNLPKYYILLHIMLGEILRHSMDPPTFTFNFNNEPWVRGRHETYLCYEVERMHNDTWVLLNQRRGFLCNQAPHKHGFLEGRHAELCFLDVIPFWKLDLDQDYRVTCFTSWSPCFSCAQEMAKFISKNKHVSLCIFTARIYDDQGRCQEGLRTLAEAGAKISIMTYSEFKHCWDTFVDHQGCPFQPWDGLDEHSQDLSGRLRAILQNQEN
Ubiquitin carboxyl-terminal hydrolase 1 (Homo sapiens), sequence (O94782 whole entry, looked up): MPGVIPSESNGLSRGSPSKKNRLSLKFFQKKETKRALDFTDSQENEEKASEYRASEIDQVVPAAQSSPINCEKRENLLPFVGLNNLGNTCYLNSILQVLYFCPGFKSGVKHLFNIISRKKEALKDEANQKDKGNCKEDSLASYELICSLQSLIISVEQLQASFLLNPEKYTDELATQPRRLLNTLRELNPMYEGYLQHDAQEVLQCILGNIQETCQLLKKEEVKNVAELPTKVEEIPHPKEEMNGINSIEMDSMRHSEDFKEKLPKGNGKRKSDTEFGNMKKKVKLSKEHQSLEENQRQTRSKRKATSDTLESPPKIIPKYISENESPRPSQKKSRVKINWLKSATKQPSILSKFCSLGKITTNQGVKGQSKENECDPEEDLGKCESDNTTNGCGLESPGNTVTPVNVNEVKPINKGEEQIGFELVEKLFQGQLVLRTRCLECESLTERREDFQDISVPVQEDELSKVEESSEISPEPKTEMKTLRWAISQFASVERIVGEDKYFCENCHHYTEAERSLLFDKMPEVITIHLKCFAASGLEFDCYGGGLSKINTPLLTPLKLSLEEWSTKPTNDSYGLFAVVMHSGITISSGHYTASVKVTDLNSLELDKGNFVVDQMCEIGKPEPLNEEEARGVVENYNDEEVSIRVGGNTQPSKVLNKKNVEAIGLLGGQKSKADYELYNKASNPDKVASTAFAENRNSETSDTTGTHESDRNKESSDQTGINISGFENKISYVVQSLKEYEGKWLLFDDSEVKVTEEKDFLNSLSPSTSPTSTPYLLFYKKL
phosphoglycerate mutase (Leishmania major), sequence (Q4Q090 1-553): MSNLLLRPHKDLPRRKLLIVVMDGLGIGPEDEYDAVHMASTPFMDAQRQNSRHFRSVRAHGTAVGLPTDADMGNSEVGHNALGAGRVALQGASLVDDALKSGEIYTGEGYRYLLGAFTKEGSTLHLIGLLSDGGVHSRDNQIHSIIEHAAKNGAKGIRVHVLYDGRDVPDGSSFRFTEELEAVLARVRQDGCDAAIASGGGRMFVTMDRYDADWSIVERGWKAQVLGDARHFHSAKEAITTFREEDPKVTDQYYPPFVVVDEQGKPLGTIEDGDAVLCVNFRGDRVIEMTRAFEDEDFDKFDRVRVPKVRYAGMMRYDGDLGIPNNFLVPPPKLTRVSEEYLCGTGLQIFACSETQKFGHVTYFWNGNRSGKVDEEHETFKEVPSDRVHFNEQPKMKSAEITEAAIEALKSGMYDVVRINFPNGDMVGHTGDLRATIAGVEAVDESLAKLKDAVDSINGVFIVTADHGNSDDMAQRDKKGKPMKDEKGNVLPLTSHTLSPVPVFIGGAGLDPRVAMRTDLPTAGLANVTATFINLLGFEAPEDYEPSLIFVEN
Androgen receptor (Homo sapiens), sequence (P10275 whole entry, looked up): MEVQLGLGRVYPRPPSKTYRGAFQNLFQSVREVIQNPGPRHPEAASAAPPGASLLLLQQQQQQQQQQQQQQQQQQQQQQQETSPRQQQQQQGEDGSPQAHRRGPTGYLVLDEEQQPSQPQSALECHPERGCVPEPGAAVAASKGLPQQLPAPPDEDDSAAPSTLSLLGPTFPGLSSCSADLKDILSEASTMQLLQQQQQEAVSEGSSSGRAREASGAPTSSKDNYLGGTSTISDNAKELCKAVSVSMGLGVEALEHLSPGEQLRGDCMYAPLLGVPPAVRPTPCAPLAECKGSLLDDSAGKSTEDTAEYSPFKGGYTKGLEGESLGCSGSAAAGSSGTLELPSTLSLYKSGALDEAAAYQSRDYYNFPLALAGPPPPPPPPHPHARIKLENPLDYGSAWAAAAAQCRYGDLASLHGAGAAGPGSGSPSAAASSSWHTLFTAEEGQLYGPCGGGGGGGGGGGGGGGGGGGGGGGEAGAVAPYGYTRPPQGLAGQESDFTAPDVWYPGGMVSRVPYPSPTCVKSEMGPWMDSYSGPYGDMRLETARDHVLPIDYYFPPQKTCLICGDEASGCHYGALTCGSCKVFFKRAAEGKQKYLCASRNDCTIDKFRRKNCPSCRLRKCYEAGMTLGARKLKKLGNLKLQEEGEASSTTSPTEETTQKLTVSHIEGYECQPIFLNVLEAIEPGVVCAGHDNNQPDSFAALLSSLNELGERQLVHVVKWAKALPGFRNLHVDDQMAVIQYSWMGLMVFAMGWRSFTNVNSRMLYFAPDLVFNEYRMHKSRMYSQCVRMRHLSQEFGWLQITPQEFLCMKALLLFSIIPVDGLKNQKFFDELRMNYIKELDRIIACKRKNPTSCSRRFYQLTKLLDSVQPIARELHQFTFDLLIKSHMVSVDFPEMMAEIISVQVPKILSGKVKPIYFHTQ
Phosphoglycerate kinase, glycosomal (Trypanosoma brucei brucei), sequence (P07378 whole entry, looked up): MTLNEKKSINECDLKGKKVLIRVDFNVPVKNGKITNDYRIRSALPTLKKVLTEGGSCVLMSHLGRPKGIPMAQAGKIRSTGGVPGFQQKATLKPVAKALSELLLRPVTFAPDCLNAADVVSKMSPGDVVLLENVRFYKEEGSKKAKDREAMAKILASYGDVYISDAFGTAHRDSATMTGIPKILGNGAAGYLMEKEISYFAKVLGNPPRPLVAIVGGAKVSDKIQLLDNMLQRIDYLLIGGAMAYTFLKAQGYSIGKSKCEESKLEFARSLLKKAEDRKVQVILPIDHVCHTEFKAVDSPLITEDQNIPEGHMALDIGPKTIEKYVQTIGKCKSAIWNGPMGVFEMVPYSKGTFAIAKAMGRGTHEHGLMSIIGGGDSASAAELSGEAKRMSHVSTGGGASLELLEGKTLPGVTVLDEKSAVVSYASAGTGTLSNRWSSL

Structure (SMILES) | outcome [1] | outcome [2] | Potency [3] | Potency [4] | outcome [5] | activation [6] | outcome [7] | Potency [8] | Potency [9] | outcome [10]
CC(C)OC(=O)C(C)(C)Oc1ccc(C(=O)c2ccc(Cl)cc2)cc1 | inactive | inactive | inactive | inactive | inactive | -4% (inactive) | inactive |  |  | 
NC(N)=Nc1nc(CSCC/C(N)=N/S(N)(=O)=O)cs1 | inactive | inactive | inactive | inactive |  |  |  | inactive |  | 
CC(C)(C)c1ccc(C(O)CCCN2CCC(C(O)(c3ccccc3)c3ccccc3)CC2)cc1 (configuration not stated) | inactive | inactive |  |  |  |  |  |  |  | 
Cc1cccc(C)c1OCC(C)N (configuration not stated) | inactive | inactive | inactive | inactive |  |  |  | inactive |  | 
O=C(NCCN1CCOCC1)c1ccc(Cl)cc1 | inactive | inactive | inactive | inactive |  |  |  | inactive |  | 
O=C1NC(=O)C(c2ccccc2)(c2ccccc2)N1 | inactive | inactive | inactive | inactive |  |  |  | inactive |  | 
CCN(CC)C(=O)c1ccc(O)c(OC)c1 | inactive | inactive | inactive | inactive |  |  |  | inactive |  | 
CCCCC1C(=O)N(c2ccccc2)N(c2ccccc2)C1=O | inactive | inactive | inactive | inactive | inactive |  |  | inactive | inactive | 
CC(=O)CCCCn1c(=O)c2c(ncn2C)n(C)c1=O | inactive | inactive | inactive | inactive |  |  |  | inactive |  | 
NCCS | inactive | inactive | inactive | inactive |  |  |  | inactive |  | 
O=c1c(-c2ccc(O)cc2)coc2cc(O)ccc12 | inactive | inactive | inactive | inactive |  |  | inactive | inactive |  | inactive
CN(C)CCC(c1ccccc1)c1ccccn1 (configuration not stated) | inactive | inactive | inactive | inactive |  |  |  | inactive |  | 
CCN1CCC[C@H]1CNC(=O)c1cc(S(N)(=O)=O)ccc1OC | inactive | inactive | inactive | inactive |  |  |  | inactive |  | inactive
O=C1NCC2(CCN(CCc3ccccc3)CC2)O1 | inactive | inactive | inactive | inactive |  |  |  | inactive |  | 
O=C(O)CCc1nc(-c2ccccc2)c(-c2ccccc2)o1 | inactive | inactive | inactive | inactive |  |  |  | inactive |  | 
COc1cccc(-c2cc(=O)c3ccccc3o2)c1N | inactive | inactive | inactive | inactive |  |  |  | inactive |  | inactive

Structure (SMILES) | outcome [1] | outcome [2] | Potency [3] | Potency [4] | outcome [5] | activation [6] | outcome [7] | Potency [8] | Potency [9] | outcome [10]
COc1ccccc1N1CCN(CCCNc2cc(=O)n(C)c(=O)n2C)CC1 | inactive | inactive | inactive | inactive |  |  |  | inactive |  | inactive
CC(C)NCC(O)COc1cccc2[nH]ccc12 (configuration not stated) | inactive | inactive | inactive | inactive |  |  |  | inactive |  | 
CCCNC(=O)NS(=O)(=O)c1ccc(Cl)cc1 | inactive | inactive | inactive | inactive | inactive |  |  | inactive | inactive | 
C[N+](C)(C)CCCCCC[N+](C)(C)C | inactive | inactive | inactive | inactive |  |  |  | inactive |  | 
CC(=O)N[C@@H](CS)C(=O)O | inactive | inactive | inactive | inactive |  |  |  | inactive |  | 
COC(=O)[C@@H]1[C@H]2C[C@H]3c4[nH]c5ccccc5c4CCN3C[C@@H]2CC[C@@H]1O | inactive | inactive | inactive |  |  |  |  | inactive |  | 
CC(=O)c1ccc(S(=O)(=O)NC(=O)NC2CCCCC2)cc1 | inactive | inactive | inactive | inactive | inactive | -0.897% (inactive) and 2.97% (inactive) | inactive | inactive | inactive | 
CCn1cc(C(=O)O)c(=O)c2ccc(C)nc21 | inactive | inactive | inactive | inactive |  |  |  | inactive | inactive | 
CC1=C(/C=C/C(C)=C/C=C/C(C)=C/C(=O)Nc2ccc(O)cc2)C(C)(C)CCC1 | inactive | inactive | inactive | 31.6 µM (active) | inactive |  |  | 31.6 µM (active) | 15.8 µM [inconclusive] (active) | 
CCN(CC)CCOC(=O)c1ccc(N)cc1 | inactive | inactive | inactive | inactive |  |  |  | inactive |  | 
CC(=O)O[C@]1(C(C)=O)CC[C@H]2[C@@H]3C=C(Cl)C4=CC(=O)[C@@H]5C[C@@H]5[C@]4(C)[C@H]3CC[C@@]21C | inactive | inactive | inactive | inactive |  |  |  | inactive |  | 
Clc1ccc(C(c2ccc(Cl)cc2)n2cc[n+](CC(OCc3ccc(Cl)cc3Cl)c3ccc(Cl)cc3Cl)c2)cc1 (configuration not stated) | inactive | inactive |  |  |  |  |  |  |  | 
CCCCCN(C)CCC(O)(P(=O)(O)O)P(=O)(O)O | inactive | inactive | inactive | inactive |  |  |  | inactive |  | 
COc1ccc(-c2coc3cc(O)cc(O)c3c2=O)cc1 |  |  |  |  |  |  |  |  |  | inactive
CC/C(=C(\c1ccccc1)c1ccc(OCCN(C)C)cc1)c1ccccc1 | inactive | inactive |  | 22.4 µM (active) |  |  |  | 25.1 µM (active) |  | inactive
